Assay results from PubChem BioAssay (EPA / NIEHS).
Records with an inconclusive call do not appear. Active and inactive are the calls of the source. The calls were made as follows, unless noted: active = hit-call score of the fitted dose curve at least 0.9, where 1 is the maximum; inactive = score below 0.9.

How the values were obtained:
[1] = TOX21_p53_BLA_p2_viability: Viability Assessment in the Tox21 HCT-116 p53 Agonism Beta-lactamase Assay, Phase 2 (AID 2283591; active = hit-call score of the fitted dose curve at least 0.9, where 1 is the maximum;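 also: compound exposure lasted 16 h at 37 °C; actives lower the ATP signal meaning cytotoxicity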)
Summary of the method: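 HCT116 p53-bla cells, 4000/well, dosed after 5 h plating (217-fold dilution of DMSO stocks) and incubated 16 h at 37C. Viability taken as cellular ATP by CellTiter-Glo luminescence after 30 min RT; signal loss marks cytotoxicity.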

[2] = molecular target: Cellular tumor antigen p53 (Homo sapiens) (UniProt P04637); assay: TOX21_p53_BLA_p2_ratio: Tox21 HCT-116 p53 Agonism Beta-lactamase Assay, Ratio, Phase 2 (AID 2283592; active = hit-call score of the fitted dose curve at least 0.9, where 1 is the maximum)
Sequence of Cellular tumor antigen p53 (Homo sapiens) (P04637 whole entry, looked up): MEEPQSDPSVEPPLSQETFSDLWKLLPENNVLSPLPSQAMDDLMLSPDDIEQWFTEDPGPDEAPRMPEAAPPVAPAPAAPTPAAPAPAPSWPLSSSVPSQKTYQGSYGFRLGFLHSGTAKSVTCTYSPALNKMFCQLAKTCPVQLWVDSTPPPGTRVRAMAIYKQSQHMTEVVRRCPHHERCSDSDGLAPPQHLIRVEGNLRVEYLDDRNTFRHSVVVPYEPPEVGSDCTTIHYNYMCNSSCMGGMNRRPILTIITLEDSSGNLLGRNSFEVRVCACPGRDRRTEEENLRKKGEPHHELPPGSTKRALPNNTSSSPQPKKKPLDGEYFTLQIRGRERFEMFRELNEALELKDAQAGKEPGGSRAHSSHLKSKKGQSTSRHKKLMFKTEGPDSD
Summary of the method: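 Ratio endpoint: beta-lactamase cleavage of CCF4-AM, blue (460 nm) over green (530 nm). HCT116 reporter line; 16 h treatment, 37C; substrate 2 h RT.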

[3] = TOX21_p53_BLA_p3_viability: Viability Assessment in the Tox21 HCT-116 p53 Agonism Beta-lactamase Assay, Phase 3 (AID 2283593; active = hit-call score of the fitted dose curve at least 0.9, where 1 is the maximum;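 also: cells exposed to compound for 16 h before reading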)
Summary of the method: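 HCT116 cells, 4000/well, dosed 5 h after plating by pin transfer (217-fold dilution from DMSO stock) and incubated 16 h at 37C, 5% CO2. Viability read as ATP luminescence with CellTiter-Glo after 30 min at room temperature.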

[4] = molecular target: Cellular tumor antigen p53 (Homo sapiens) (UniProt P04637); assay: TOX21_p53_BLA_p3_ratio: Tox21 HCT-116 p53 Agonism Beta-lactamase Assay, Ratio, Phase 3 (AID 2283596; active = hit-call score of the fitted dose curve at least 0.9, where 1 is the maximum)
Summary of the method: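 Cells were seeded at 4000/well, rested 5 h at 37C, then dosed with DMSO compound solutions (217-fold dilution) for 16 h. CCF4-AM substrate was loaded for 2 h at room temperature, and the 460/530 nm emission ratio was fitted for gain of signal versus DMSO.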

[5] = TOX21_p53_BLA_p4_viability: Viability Assessment in the Tox21 HCT-116 p53 Agonism Beta-lactamase Assay, Phase 4 (AID 2283597; active = hit-call score of the fitted dose curve at least 0.9, where 1 is the maximum;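 also: hits lower the luminescence signal meaning cytotoxicity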)
Summary of the method: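 Cytotoxicity was inferred from loss of CellTiter-Glo luminescence. HCT116 cells had been dosed with compounds after 5 h plating, incubated 16 h at 37C and 5% CO2, and exposed to the CCF4-AM substrate for 2 h.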

[6] = molecular target: Cellular tumor antigen p53 (Homo sapiens) (UniProt P04637); assay: TOX21_p53_BLA_p4_ratio: Tox21 HCT-116 p53 Agonism Beta-lactamase Assay, Ratio, Phase 4 (AID 2283601; active = hit-call score of the fitted dose curve at least 0.9, where 1 is the maximum)
Summary of the method: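 HCT-116 p53 beta-lactamase reporter cells (4000/well) preincubated 5 h, then compound (217-fold dilution of DMSO stock) for 16 h at 37C. CCF4-AM substrate added 2 h at room temperature; 460/530 nm emission ratio fitted upward versus DMSO.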

[7] = CCTE_Shafer_MEA_dev_firing_rate_mean: CCTE's Neural Network Formation Assay for Mean Firing Rate, Shafer Lab (AID 2284031)
Summary of the method: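 Spike frequency (spikes/recording length, averaged over active electrodes) was recorded on days 5, 7, 9 and 12 and collapsed to AUC; rat cortical cultures received compound continuously over 12 days of network development.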

[8] = CCTE_Shafer_MEA_dev_per_burst_spike_percent: CCTE's Neural Network Formation Assay for Percent of Spikes in a Burst, Shafer Lab (AID 2284032)
Summary of the method: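 Value is trapezoidal AUC over recordings on days 5, 7, 9 and 12 of the well-mean fraction of spikes falling in single-electrode bursts; rat cortical cultures exposed continuously from plating, treatment renewed DIV 5 and 9, fitted downward against DMSO.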

[9] = CCTE_Shafer_MEA_dev_active_electrodes_number: CCTE's Neural Network Formation Assay for Number of Active Electrodes, Shafer Lab (AID 2284040; active = hit-call score of the fitted dose curve at least 0.9, where 1 is the maximum)
Summary of the method: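 Counts electrodes per well firing at least 5 spikes/min, recorded on days 5, 7, 9 and 12 in rat cortical cultures dosed continuously from plating (treatment refreshed DIV 5, 9). Value is the area under the curve over recordings, fitted downward relative to DMSO.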

[10] = CCTE_Shafer_MEA_dev_burst_rate: CCTE's Neural Network Formation Assay for Burst Rate, Shafer Lab (AID 2284042)
Summary of the method: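 Cells plated, treated day 0; recorded DIV 5, 7, 9, 12; fed and re-treated DIV 5, 9. Endpoint: bursts per recording time, active-electrode well mean, trapezoidal AUC, fitted in decreasing direction against DMSO baseline.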

[11] = CCTE_Shafer_MEA_dev_bursting_electrodes_number: CCTE's Neural Network Formation Assay for Number of Bursting Electrodes, Shafer Lab (AID 2284043; active = hit-call score of the fitted dose curve at least 0.9, where 1 is the maximum)
Summary of the method: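 Rat cortical primary neurons, 48-well MEA, 16 electrodes/well; dosing DIV 0–12, re-dosed with full media change DIV 5, 9. Recordings DIV 5/7/9/12, AxIS adaptive spike detector; bursting electrode = ≥1 burst/2 min. AUC across days; loss of signal vs DMSO.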

[12] = CCTE_Shafer_MEA_dev_per_burst_interspike_interval: CCTE's Neural Network Formation Assay for Burst Interspike Interval, Shafer Lab (AID 2284044)
Summary of the method: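 Rat cortical primary cultures, 16 electrodes/well; compound from plating, renewed with full media change DIV 5 and 9. Spikes via adaptive detector; per-burst ISI well-mean over active bursting electrodes; AUC of DIV 5/7/9/12 recordings; loss-direction fit vs DMSO.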

[13] = CCTE_Shafer_MEA_dev_burst_duration_mean: CCTE's Neural Network Formation Assay for Mean Burst Duration, Shafer Lab (AID 2284045)
Summary of the method: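 Rat cortical cultures, 1.5 x 10^5 cells/well with laminin drop; continuous dosing days 0–12, media plus treatment refreshed DIV 5, 9. AxIS adaptive spike detection; mean single-electrode burst duration, AUC over four recordings, negative direction vs DMSO.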

[14] = CCTE_Shafer_MEA_dev_interburst_interval_mean: CCTE's Neural Network Formation Assay for Mean Interburst Interval, Shafer Lab (AID 2284046);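 also: well-mean interburst interval of bursting electrodes as AUC over four recording days; curve fitted for decrease in interburst interval relative to DMSO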
Summary of the method: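 Developing rat cortical networks on 48-well MEAs receive compound from the day of plating. Burst intervals from each active electrode are averaged per well, and AUC over the recording days is fitted in the negative direction against DMSO.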

[15] = CCTE_Shafer_MEA_dev_inter_network_spike_interval_mean: CCTE's Neural Network Formation Assay for Mean Inter-network Spike Interval, Shafer Lab (AID 2284047)
Summary of the method: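 Rat cortical cultures, 1.5 x 10^5 cells/well on 48-well MEA plates; continuous exposure days 0–12, medium and compound refreshed DIV 5, 9. Mean time between consecutive network-spike peaks; AUC across DIV 5/7/9/12; DMSO baseline, negative fitting direction.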

[16] = CCTE_Shafer_MEA_dev_network_spike_number: CCTE's Neural Network Formation Assay for Number of Network Spikes, Shafer Lab (AID 2284048);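 also: synchronized bursts across electrodes counted on days 5 7 9 12 and integrated as AUC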
Summary of the method: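 Rat cortical primary cultures on 48-well MEA (16 electrodes/well); continuous exposure DIV 0–12, full medium and treatment exchange DIV 5, 9. Readout: network spike count, AxIS adaptive detection, recordings DIV 5/7/9/12 collapsed to AUC; loss-of-signal fit, DMSO baseline.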

[17] = CCTE_Shafer_MEA_dev_network_spike_peak: CCTE's Neural Network Formation Assay for Mean Number of Electrodes in Network Spike, Shafer Lab (AID 2284049)
Summary of the method: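 Network-spike peak electrode count from recordings on days 5, 7, 9 and 12 was combined as trapezoidal area under the curve. Rat cortical cultures were treated continuously from plating, with compound renewed at each feed (DIV 5, 9); fits versus DMSO.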

[18] = CCTE_Shafer_MEA_dev_spike_duration_mean: CCTE's Neural Network Formation Assay for Mean Spike Duration, Shafer Lab (AID 2284051);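 also: mean network spike duration pooled as area under curve over DIV 5 to 12 recordings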
Summary of the method: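 Readout is the average length of network spikes, clustered firing across electrodes, summed over DIV 5, 7, 9 and 12 as area under the curve. Neurons from rat cortex developed networks on MEA plates under continuous 12-day exposure.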

[19] = CCTE_Shafer_MEA_dev_network_spike_duration_std: CCTE's Neural Network Formation Assay for Standard Deviation of Network Spike Duration, Shafer Lab (AID 2284052);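 also: area under curve of spike duration SD across recording days 5 to 12; hits are decreases in network spike duration SD versus DMSO vehicle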
Summary of the method: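 Read-out is the trapezoidal area-under-the-curve across recordings made on days 5, 7, 9 and 12, fitted in the negative direction against DMSO baseline. Neurons were primary rat cortical cells treated from day 0, with treatment renewed at each feed.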

[20] = CCTE_Shafer_MEA_dev_per_network_spike_spike_number_mean: CCTE's Neural Network Formation Assay for Mean Number of Spikes in a Network Spike, Shafer Lab (AID 2284053)
Summary of the method: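 Continuous twelve-day exposure of developing rat cortical networks grown over 16 microelectrodes per well; spontaneous firing is captured at four time points, and the per-network-spike spike number is integrated over development by trapezoidal AUC.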

[21] = CCTE_Shafer_MEA_dev_per_network_spike_spike_percent: CCTE's Neural Network Formation Assay for Percent of Spikes in a Network Spike, Shafer Lab (AID 2284054)
Summary of the method: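 Read-out: percent of spikes falling in a 0.05 s window at network-spike peak, from spontaneous MEA recordings on days 5, 7, 9 and 12; trapezoidal AUC; loss of signal versus DMSO. Rat cortical cultures, compound present throughout.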

[22] = UKN5_HCS_SBAD2_cell_viability: Viability Assessment in the University of Konstanz (UKN) Leist Lab Neurite Outgrowth Assay in human iPSC-derived immature Dorsal Root Ganglia Neurons (UKN5) (AID 2284056)
Summary of the method: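 iPSC-derived immature peripheral neurons (SBAD2) seeded on Matrigel with CHIR99021, SU5402 and DAPT, dosed 1 h later for 24 h. Viability from Hoechst H-33342 and calcein-AM live staining, high-content imaging; bidirectional fit versus DMSO.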

[23] = CCTE_Shafer_MEA_dev_LDH: CCTE's Lactate Dehydrogenase Assay for Cytotoxicity in the Neural Network Formation Assay, Shafer Lab (AID 2284068; active = hit-call score of the fitted dose curve at least 0.9, where 1 is the maximum;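 also: exposure for twelve days from plating with re-dosing on DIV 5 and 9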)
Summary of the method: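 Cytotoxicity companion to network-formation recordings: rat cortical neurons received compound over 12 days of development, re-dosed at DIV 5 and 9 feeds. Viability was inferred from LDH enzyme activity relative to DMSO.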

[24] = UKN5_HCS_SBAD2_neurite_outgrowth: University of Konstanz (UKN) Leist Lab Neurite Outgrowth Assay in human iPSC-derived immature Dorsal Root Ganglia Neurons (UKN5) (AID 2284070); settings: actives raise or lower the signal
Summary of the method: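 Neurite area from calcein-AM high-content images after 24 h exposure (staining included), with H-33342 for viability, fitted both directions against DMSO. Cells: thawed immature SBAD2 peripheral neurons, 100.000 cells/cm2, with CHIR99021, SU5402, DAPT; dosing 1 h after seeding.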

[25] = CCTE_Shafer_MEA_dev_mutual_information_norm: CCTE's Neural Network Formation Assay for Mutual Information Normalization, Shafer Lab (AID 2284091)
Summary of the method: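 Neurons from rat cortex were seeded at 1.5 x 10^5 cells/well onto PEI-coated MEAs in a laminin drop, then exposed to compound from day 0 for twelve days. Network recordings on four days gave mutual information, summarised by AUC relative to DMSO.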

[26] = CCTE_Shafer_MEA_dev_correlation_coefficient_mean: CCTE's Neural Network Formation Assay for Mean Correlation Coefficient, Shafer Lab (AID 2284093)
Summary of the method: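 Read-out: well-mean correlation coefficient of spike trains between electrode pairs, collapsed over four recording days as trapezoidal area-under-the-curve. Developing rat cortical neuron networks grown on MEAs received test chemical continuously from plating.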

[27] = UKN2_HCS_IMR90_neural_migration: University of Konstanz (UKN) Leist Lab Neural Crest Cell Migration Assay in human induced IMR90 Pluripotent Stem Cells (UKN2) (AID 2284204); settings: actives raise or lower the signal
Summary of the method: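 Stopper-exclusion migration (cMINC), human iPSC-derived neural crest cells; N2-S + EGF/FGF; compound added 24 h post-stopper removal, 24 h exposure. Readout: calcein-AM/Hoechst 30 min, HCS fluorescence imaging; bidirectional fitting, DMSO baseline.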

Measured: outcome

CC(C)(C)NCC(O)c1cc(O)cc(O)c1 (configuration not stated)
inactive: [1] | [2] | [3] | [4] | [5] | [6] | [7] | [8] | [9] | [10] | [11] | [12] | [13] | [14] | [15] | [16] | [17] | [18] | [19] | [20] | [21] | [22] | [23] | [24] | [25] | [26] | [27]
